From PubChem BioAssay (NCATS)
Records with an inconclusive call do not appear. Active and inactive are the calls of the source. Unless noted, the call rests on the fitted dose curve; in most records, active means well fitted curve in either direction with a large enough effect (not every such curve was filed as active); inconclusive means small, poorly fitted or top-dose-only effect, or another doubt; inactive means flat fitted curve, though single readings scatter.

Experiments:
[1] = AP1 Signaling Pathway (AID 357); settings: ME-180 AP-1-bla reporter, EGF-induced, beta-lactamase ratio, 5 h; at 7.69 µM (top of the series) unless noted;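 further: ME-180 reporter cells stimulated with EGF at its EC50 level; on the % scale 0 is the no-effect control and ±100 the full control effect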
Procedure, shortened: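 Titration-series screen for positive or negative modulators of EC50 EGF-induced signaling in ME-180 cells carrying an AP-1-driven beta-lactamase reporter. After 5 hours at 37 degrees Celsius, CCF4 460nm/530nm emission ratio gave %Activity; AC50 values derived.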

[2] = molecular target: Cytochrome P450 1A2 (Homo sapiens) (UniProt P05177); assay: p450-cyp1a2 (AID 410; calls by dose curve; further: potency means the concentration at half of the fitted maximal effect;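 on activity change, negative = inhibition: -100% = full effect of reference inhibitor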)
Chain of Cytochrome P450 1A2 (Homo sapiens) (P05177 whole entry, looked up): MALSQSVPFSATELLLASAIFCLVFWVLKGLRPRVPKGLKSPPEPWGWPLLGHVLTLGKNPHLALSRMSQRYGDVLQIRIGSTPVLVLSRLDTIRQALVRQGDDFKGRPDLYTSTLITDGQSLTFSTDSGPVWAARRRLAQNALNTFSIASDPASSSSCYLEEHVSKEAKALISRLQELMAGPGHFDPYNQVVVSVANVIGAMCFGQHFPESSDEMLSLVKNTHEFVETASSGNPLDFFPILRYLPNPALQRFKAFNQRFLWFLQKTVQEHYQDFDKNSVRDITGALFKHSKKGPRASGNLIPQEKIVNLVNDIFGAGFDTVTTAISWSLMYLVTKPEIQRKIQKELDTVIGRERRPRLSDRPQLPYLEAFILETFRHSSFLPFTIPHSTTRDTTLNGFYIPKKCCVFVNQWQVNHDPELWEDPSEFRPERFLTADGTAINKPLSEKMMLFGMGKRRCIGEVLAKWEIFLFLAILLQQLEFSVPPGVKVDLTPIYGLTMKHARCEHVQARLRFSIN
Procedure, shortened: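 20nM CYP1A2 with 100uM Luciferin-ME (at Km) in 100mM KPO4; compound preincubated 10 min, NADPH regeneration added, 60 min at room temperature. Luciferin quantified by luminescence after detection reagent; normalized to 57 uM furafylline.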

[3] = Stat Signaling Pathway (AID 446); settings: ME-180 SIE beta-lactamase reporter, IL-6 stimulated, 5 h; at 7.69 µM (top of the series) unless noted;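 further: ME-180 cervical cancer cells given 40 pM IL-6 alongside compound; SIE-controlled beta-lactamase reporter measured as 460/530 nm FRET emission ratio; on the % scale 0 is the no-effect control and ±100 the full control effect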
Procedure, shortened: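 ME-180 cells carrying a SIE-driven beta-lactamase reporter are stimulated with 40 pM IL-6 for 5 h at 37C in the presence of compound. The 460/530 nm FRET substrate ratio is read after 2.5 h at RT. Data are normalised to 300 pM IL-6 and to 125 nM JAK inhibitor controls.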

[4] = molecular target: Glucocorticoid receptor (Homo sapiens) (UniProt P04150); assay: GR-EFC Redistribution (AID 451; calls by dose curve; further: potency means the concentration at half of the fitted maximal effect); settings: CHO-K1 GR-EFC translocation, beta-gal luminescence, 2 h
Chain of Glucocorticoid receptor (Homo sapiens) (P04150 whole entry, looked up, the tested form may be a part): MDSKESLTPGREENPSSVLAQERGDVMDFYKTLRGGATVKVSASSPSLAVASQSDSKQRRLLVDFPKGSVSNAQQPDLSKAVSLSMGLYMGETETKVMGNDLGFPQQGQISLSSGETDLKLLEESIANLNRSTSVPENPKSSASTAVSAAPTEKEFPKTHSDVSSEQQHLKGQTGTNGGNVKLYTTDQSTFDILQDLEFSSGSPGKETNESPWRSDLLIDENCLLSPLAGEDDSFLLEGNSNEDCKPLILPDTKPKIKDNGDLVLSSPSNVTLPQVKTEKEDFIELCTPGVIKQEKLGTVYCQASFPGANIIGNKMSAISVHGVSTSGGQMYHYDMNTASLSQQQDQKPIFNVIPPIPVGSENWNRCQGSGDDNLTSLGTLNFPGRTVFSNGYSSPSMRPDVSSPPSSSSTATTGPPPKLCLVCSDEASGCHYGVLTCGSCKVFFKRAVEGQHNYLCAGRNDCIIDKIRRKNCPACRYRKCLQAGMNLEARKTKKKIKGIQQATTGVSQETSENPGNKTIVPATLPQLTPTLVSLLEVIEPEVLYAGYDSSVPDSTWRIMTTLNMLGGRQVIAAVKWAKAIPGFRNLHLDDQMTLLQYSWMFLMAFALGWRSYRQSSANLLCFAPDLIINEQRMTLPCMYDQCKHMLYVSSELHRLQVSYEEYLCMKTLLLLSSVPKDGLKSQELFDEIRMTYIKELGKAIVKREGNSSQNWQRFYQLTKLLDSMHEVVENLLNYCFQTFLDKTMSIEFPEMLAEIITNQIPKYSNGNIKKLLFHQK
Procedure, shortened: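 Translocation of GR-ED fusion to nuclear EA restores b-gal, read by luminescence after 1 h room-temperature detection. Engineered CHO-K1 biosensor cells, 1,000/well, exposed 2 h at 37 C to titrations up to 46 uM final.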

[5] = molecular target: Mitogen-activated protein kinase 10 (Mus musculus) (UniProt Q61831); assay: JNK3 AlphaScreen Assay (AID 530);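 further: kinase came from lysate of stimulated human HepG2 cells; signal reports phosphorylation of biotinylated GST-cJun 1-79 at Ser73 with 10 µM ATP; on the % scale 0 is the no-effect control and ±100 the full control effect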
Procedure, shortened: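 Compound titrations were preincubated 15 minutes at room temperature with substrate, antibody and pre-activated JNK3-containing HepG2 lysate. Reactions were started with 10 uM ATP and stopped with EDTA-containing bead buffer for AlphaScreen detection.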

[6] = molecular target: 3',5'-cyclic-AMP phosphodiesterase 4B (Homo sapiens) (UniProt Q07343); assay: qHTS Assay for Inhibitors of PDE-IV (AID 607; active means well fitted activation curve with a large enough effect in the main read-out, with a control signal flat, not every such curve was filed as active; further: % of control where 0% means no effect)
Chain of 3',5'-cyclic-AMP phosphodiesterase 4B (Homo sapiens) (Q07343 whole entry, looked up): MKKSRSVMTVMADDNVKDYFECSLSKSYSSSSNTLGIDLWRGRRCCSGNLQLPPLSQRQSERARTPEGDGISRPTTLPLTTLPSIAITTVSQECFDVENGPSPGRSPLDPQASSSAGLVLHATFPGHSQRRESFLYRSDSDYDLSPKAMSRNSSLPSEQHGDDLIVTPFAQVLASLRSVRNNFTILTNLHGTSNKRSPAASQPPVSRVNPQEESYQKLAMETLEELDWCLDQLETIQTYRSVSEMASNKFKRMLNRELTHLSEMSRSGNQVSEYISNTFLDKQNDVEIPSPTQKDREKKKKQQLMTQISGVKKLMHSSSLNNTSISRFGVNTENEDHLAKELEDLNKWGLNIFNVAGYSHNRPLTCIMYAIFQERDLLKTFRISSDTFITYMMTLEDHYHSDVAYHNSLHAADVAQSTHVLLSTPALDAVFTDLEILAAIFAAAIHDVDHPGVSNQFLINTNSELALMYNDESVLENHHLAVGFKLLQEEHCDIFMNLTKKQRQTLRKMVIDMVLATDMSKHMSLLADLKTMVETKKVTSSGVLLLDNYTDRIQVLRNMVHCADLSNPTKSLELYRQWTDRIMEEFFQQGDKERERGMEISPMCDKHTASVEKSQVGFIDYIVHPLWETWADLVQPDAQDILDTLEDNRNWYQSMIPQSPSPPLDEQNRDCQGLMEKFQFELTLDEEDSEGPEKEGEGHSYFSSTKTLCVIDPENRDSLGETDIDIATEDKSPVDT
Procedure, shortened: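 HEK293 ACTOne cells with CNG channel (1000/well), endogenous PDE4; membrane potential dye, compounds up to 22.9 uM final. Fluorescence Ex 535/Em 590; RO 20-1724 (100 uM final) as reference.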

[7] = qHTS Assay for Lipid Storage Modulators (AID 1519; calls by dose curve); settings: Drosophila S3 cells, BODIPY lipid droplet/cell ratio, laser cytometry, cells loaded with oleic acid; for activity change, negative = inhibition: at 57.5 µM (top of the series)
Procedure, shortened: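 Cells seeded at 5,000 per well were treated with compounds over a concentration series and loaded with oleic acid (400 uM, as added). Lipid droplet fluorescence (488 nm excitation, 500-530 nm channel) was read by laser-scanning cytometry and normalized to 20 uM Triacsin C.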

[8] = Primary qHTS for small molecule stabilizers of the endoplasmic reticulum resident proteome: Secreted ER Calcium Modulated Protein (SERCaMP) assay (AID 1508630; active means well fitted curve in the direction sought with a large enough effect; an effect the other way counts as inactive or inconclusive; further: on the % scale 0 is the no-effect control and ±100 the full control effect)
Procedure, shortened: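 GLuc-SERCaMP-expressing SH-SY5Y cells, pretreated 16 h with compound, are challenged with thapsigargin to empty ER calcium stores; after 4 h, coelenterazine is added directly to the medium and luminescence is imaged.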

[9] = molecular target: Glucocorticoid receptor (Homo sapiens) (UniProt P04150); assay: GR-GFP Redistribution (AID 450;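 active means compounds whose dose series gives a full or clear partial fitted curve of increased nuclear translocation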; further: potency means the concentration at half of the fitted maximal effect); settings: U2OS GR-GFP nuclear translocation, laser cytometry, 2 h
[10] = molecular target: Cytochrome P450 3A4 (Homo sapiens) (UniProt P08684); assay: qHTS Assay for Activators of Cytochrome P450 3A4 (AID 885; active means well fitted curve in the direction sought with a large enough effect; an effect the other way counts as inactive or inconclusive; further: nearly all actives have a fitted effect of over 65% in size)
Chain of Cytochrome P450 3A4 (Homo sapiens) (P08684 whole entry, looked up): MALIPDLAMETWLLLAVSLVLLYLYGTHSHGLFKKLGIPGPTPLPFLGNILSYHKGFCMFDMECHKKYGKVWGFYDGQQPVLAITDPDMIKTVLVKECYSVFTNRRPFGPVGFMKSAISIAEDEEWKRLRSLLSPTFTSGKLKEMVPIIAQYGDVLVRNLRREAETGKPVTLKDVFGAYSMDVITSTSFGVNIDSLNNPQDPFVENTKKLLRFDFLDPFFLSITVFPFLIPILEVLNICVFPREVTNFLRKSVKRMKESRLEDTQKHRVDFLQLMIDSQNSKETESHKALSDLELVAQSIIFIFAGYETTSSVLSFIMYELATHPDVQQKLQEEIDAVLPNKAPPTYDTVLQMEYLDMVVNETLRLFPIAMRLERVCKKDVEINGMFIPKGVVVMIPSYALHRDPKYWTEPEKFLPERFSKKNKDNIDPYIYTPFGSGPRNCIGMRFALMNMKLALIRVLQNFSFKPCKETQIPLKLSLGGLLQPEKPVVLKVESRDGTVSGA
Procedure, shortened: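 Human CYP3A4 (20 nM) with Luciferin-PPXE at 25 uM (its KM) in 200 mM KPO4; 10 min compound preincubation, then NADPH regeneration and 60 min reaction at RT. Luciferin read by luminescence; normalized to 57 uM ketoconazole full inhibition.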

[11] = NFAT Signaling Pathway (AID 444); settings: Jurkat NFAT-bla M1, carbachol, beta-lactamase ratio, 5 h; at 7.69 µM (top of the series) unless noted
Procedure, shortened: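 Read-out: CCF4 FRET ratio (460 nm/530 nm) after 1 h RT dye loading, used for %activity and AC50 from titration series. Cells: Jurkat NFAT-β-lactamase/M1 line, treated with compound plus 1 uM carbachol for 5 h, 37 °C.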

[12] = molecular target: Ubiquitin carboxyl-terminal hydrolase 1 (Homo sapiens) (UniProt O94782); assay: Inhibitors of USP1/UAF1: Pilot qHTS (AID 504865; active means well fitted curve in the direction sought with a large enough effect; an effect the other way counts as inactive or inconclusive;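 further: rhodamine fluorescence freed from ubiquitin-rhodamine substrate followed over time; top concentration of the series differs between compounds; on the % scale 0 is the no-effect control and ±100 the full control effect; nearly all actives have a fitted effect of over 35% in size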)
Chain of Ubiquitin carboxyl-terminal hydrolase 1 (Homo sapiens) (O94782 whole entry, looked up): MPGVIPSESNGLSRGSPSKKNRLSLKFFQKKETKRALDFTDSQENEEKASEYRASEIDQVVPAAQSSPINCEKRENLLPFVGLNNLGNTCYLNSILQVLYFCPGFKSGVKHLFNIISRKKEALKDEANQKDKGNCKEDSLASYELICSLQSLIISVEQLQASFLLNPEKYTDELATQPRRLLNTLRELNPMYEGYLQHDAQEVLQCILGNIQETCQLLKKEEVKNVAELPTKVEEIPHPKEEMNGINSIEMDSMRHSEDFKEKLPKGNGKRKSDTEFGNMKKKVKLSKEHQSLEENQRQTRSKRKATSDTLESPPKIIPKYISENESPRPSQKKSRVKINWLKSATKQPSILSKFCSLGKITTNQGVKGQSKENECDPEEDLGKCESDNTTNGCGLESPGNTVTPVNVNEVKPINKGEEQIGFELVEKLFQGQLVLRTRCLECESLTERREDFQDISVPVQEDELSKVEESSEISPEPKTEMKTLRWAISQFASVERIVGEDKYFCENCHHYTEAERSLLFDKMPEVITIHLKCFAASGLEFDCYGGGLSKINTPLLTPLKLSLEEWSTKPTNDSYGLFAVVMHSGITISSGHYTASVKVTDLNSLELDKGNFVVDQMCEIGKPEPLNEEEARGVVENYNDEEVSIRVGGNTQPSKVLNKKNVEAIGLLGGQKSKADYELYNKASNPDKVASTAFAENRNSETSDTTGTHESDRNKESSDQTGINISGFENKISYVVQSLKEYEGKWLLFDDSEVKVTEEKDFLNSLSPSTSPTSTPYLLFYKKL
Procedure, shortened: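 USP1/UAF1 complex at 1 nM preincubated 15 min at room temperature with compound, then Ub-Rho substrate added at 150 nM final. Fluorescence (480/540 nm) read kinetically in 50 mM HEPES pH 7.8, 0.5 mM EDTA, 1 mM TCEP, 0.1 mg/ml BSA, 0.01% Tween-20.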

[13] = measured here: cell count channel max response
[14] = measured here: lipid channel max response

Structure (SMILES)	activity change, negative = inhibition [1]	Potency [2]	activity, negative = inhibition [3]	Potency [4]	Potency [5]	Potency [6]	activity change, negative = inhibition [7]	max response [7, 13]	max response [7, 14]	outcome [8]	Potency [9]	Potency [10]	activity change, negative = inhibition [11]	Potency [12]
O=C(c1csnn1)N1CCC2(CCN(Cc3ccccc3)CC2)CC1	13.9% (inactive)	inactive	-0.255% (inactive)	> 46 µM (inactive)	inactive	inactive	-4.6% (inactive)	4.52%	1.17%	inactive	–	–	–	–
Cc1cnc(CNc2nc(-c3ccc(N(C)C)cc3)nc3ccccc23)cn1	-17% (inactive)	3.16 µM (active)	7.71% (inactive)	> 46 µM (inactive)	inactive	inactive	11.9% (inactive)	13.6%	26%	inactive	> 46 µM (inactive)	inactive	–	–
COc1ccc(NC(=O)N2CC3(CCN(C(=O)c4csnn4)CC3)C2)cc1	20.6% (inactive)	inactive	-2.12% (inactive)	> 46 µM (inactive)	inactive	inactive	6.22% (inactive)	7.84%	18.1%	inactive	–	–	16.7% (inactive)	–
Cn1cc(C(F)(F)F)nc1-c1ccc(OC[C@@H](O)CNCCOc2ccc(O)c(C(N)=O)c2)cc1	-8.84% [at 38 µM] (inactive)	–	–	> 46 µM (inactive)	inactive	inactive	1.54% (inactive)	-4.45%	-2.61%	inactive	> 46 µM (inactive)	–	-4.88% [at 38 µM] (inactive)	–
CC(=O)NCCNc1ncncc1-c1ccccc1C(F)(F)F	1.26% (inactive)	inactive	6.6% (inactive)	> 46 µM (inactive)	inactive	inactive	-1.77% (inactive)	-7.27%	-8.94%	inactive	> 46 µM (inactive)	inactive	–	inactive
CN(C)Cc1ccccc1-c1nccc(NCc2cccs2)n1	3.22% (inactive)	0.794 µM (active)	0.159% (inactive)	> 46 µM (inactive)	inactive	–	10.9% (inactive)	4.85%	9.23%	inactive	> 46 µM (inactive)	–	-11.6% (inactive)	inactive
CS(=O)(=O)Nc1cccc(-c2nc(NCCN3CCOCC3)c3ccccc3n2)c1	-21.3% (inactive)	25.1 µM (active)	-7.39% (inactive)	> 46 µM (inactive)	inactive	inactive	9.69% (inactive)	-5.53%	2.51%	inactive	> 46 µM (inactive)	inactive	–	–
